Source: the supplement of paper PMC6555819

System: PPARg:RXRa IVT, anti-PPARg (NR concentration 270 nM, RXRa partner concentration 90 nM)
Assay: PBM binding z-score (relative to random genomic background probes); higher = stronger binding; sequences stand for … in GC…GCGATTGACAGCGTAGAATGAAGG
How it was run: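 Custom Agilent 4×180K protein-binding microarrays carried double-stranded probes, each with a 34-nt variable region. These regions held direct-repeat seeds, single-nucleotide variants, half-site ablations and random human genomic background sequences. Ligand-free nuclear receptor dimers were incubated on the arrays for 1 h, antibodies against each partner (one per run) detected binding, and scanned fluorescence was regression-normalized. Binding z-scores take the random background probes as reference.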

Row | Sequence | PBM binding z-score
1 | TCTTGTAGATCAAGCAGGCTAAGAAAGCCTGAGT | 0.173
2 | ACTAGCAGACCAAGGGTCACTCAAGATTAGTCCG | 1.84
3 | GCGACTGGGGCAAAGCCGGTTACCATAAGGTTGG | 2.75
4 | ATATGTAGGGTATCGGGTCATTCAGTTTGCGCAT | 6.58
5 | CGTCCAAGGTTATAGGAGGTCAGTGAAGACAGAT | 2.3
6 | ACTATTAGTTGAGACGAAGGCAACCGATAGGTTG | -0.28
7 | CCGACTGGGGCAGAAGGTTACCATAAGCCAGCCC | 1.92
8 | TCATATAGCTAAACAGGTGAAAGTCCGTAAGTTA | 0.758
9 | CGAACTAGGTCGGAACAGGACAGTGAAGGATGAT | 3.56
10 | TAGCCTAGGTCATTGGGCCAGTATCGTACGCATC | 3.95
11 | TCTCGGAGGACACGAAGGGCAGAGCTTTCCAGAG | 0.0832
12 | TCTGCTAGGTCAGTTGGTCAGTTAACGAGCTGCC | 2.98
13 | ACTAGCAGGCCAAGGGTCACTTAAGATTAGTCCG | 3.66
14 | CCTCGGGGGACAGAAGGTCAGAGCTGTCCGCTTT | 1.38
15 | GCTCGGATGACAAGGTCAGAGCTTTGTCCGTAGA | 0.0489
16 | CCTACTGGGCCACCAGGTCATTGATATCAACGTT | 6.19
17 | TGAATGAGGTTAAAGAACAGGGAACGTGGCGTCG | 2.33
18 | GCGACTGGGGCATCAGCAGGTTACGATAACTTAA | 3.19
19 | TAGCCTAGGTCATTCAGGAGCCAGTATAGAAAGC | 2.52
20 | ACTGACAGGTGAGTGAAGGTAACTCAGCTGGACG | 1.07

Row | Sequence | PBM binding z-score
21 | AATACAGGGTCATCGTAGGCCAGAGGACGCACAG | 4.1
22 | CGAACTGGGTCATTGACAGGACAGTGAATAGTAA | 7.88
23 | GCTTACGAGTCAAAGGTTATAGCATGAATAGAAT | 1.3
24 | CCTAGTTGGTCCGGAGGTCACACACCGGATATGA | 1.77
25 | TAGCCTAGGTCATGCAGGCCAGTATAGTGTCGGC | 2.9
26 | TAGCATAGGTCATGGGCCAGTATACCACGCGAAC | 2.53
27 | TCATACAGGTAAAAGGTGAAAGTCGGTGTGGTAA | 3.68
28 | TCAAGCAGGCCAGAGGGTCACTCAAGAGGTACGG | 0.884
29 | CTACCAAGGTGAACAAGGTCGTCGATTACTATTC | 2.94
30 | TCTGCTAGGTCAACGAGGGTCAGCTAATCTGCTA | 4.28
31 | TCTTGTGGATCAGCAGGTTAAGAAAGCTGGCCAA | 0.745
32 | CCTACTGGACCATTCAGAGGTCATTGATCATATG | 1.98
33 | ATCGAAAGATCGACGAGGTGAGTATACACCGTTT | 0.27
34 | CCAGACAGGTGAGAAGGTAAGTCAGCCTCGATTA | 0.37
35 | GTGACTGGGGCAAAGCAGGTTACCATAAGGTTGG | 5.02
36 | GCTAGCAGGCCATTTGGGTCACTGAATGACGGGC | 2.35
37 | TCATATAGGTAAATGCTAGGTAAAAGTCCGATCT | 2.3
38 | ACAGACAGGTGATGAAGGGAACTCAGGCTATCAT | 0.145
39 | GCTAGTTGGTCAGTAAAAGGTCACACCCCGGTCG | 2.91
40 | ACTATTTGTTGACTTAGGGCAACCGATACGACGC | 0.532
